According to PubChem BioAssay (NCI):
The panel holds about 79,000 compounds, 15% with a hit somewhere; the sample as a whole holds those more often. Rule as the data show it: active = growth inhibition above about 70%; inactive = the rest.

Key:
[1] = NCI Yeast Anticancer Drug Screen. Data for the rad50 strain (AID 155);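 also: 0% = growth of vehicle-only cultures of the same strain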; conditions: S. cerevisiae rad50 strain growth inhibition; at 50.0 µM; hits give high values
Outline: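 Inhibition values express reduced yeast growth in compound-treated cultures relative to vehicle-treated controls.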

[2] = NCI Yeast Anticancer Drug Screen. Data for the mec2-1 strain (AID 157); conditions: S. cerevisiae mec2-1 strain, at 50.0 µM, hits give high values
Outline: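 Using mec2-1 yeast: add compound, measure growth, express inhibition versus vehicle-treated cultures.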

[3] = NCI Yeast Anticancer Drug Screen. Data for the sgs1 mgt1 strain (AID 161);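 also: 0% = growth of cultures given vehicle only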; conditions: S. cerevisiae sgs1 mgt1 strain, at 50.0 µM, hits give high values
Outline: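 Yeast cells carrying a defined DNA-repair defect were exposed to test compounds. Growth inhibition was measured relative to vehicle-treated controls.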

[4] = NCI Yeast Anticancer Drug Screen. Data for the cln2 rad14 strain (AID 165);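 also: 0% = growth equal to vehicle treated cultures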; conditions: S. cerevisiae cln2 rad14 strain, at 50.0 µM, hits give high values
Outline: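 Yeast strain cln2 rad14, bearing defects in cell cycle control and DNA repair, serves as the test system; values reflect growth inhibition compared with vehicle.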

[5] = NCI Yeast Anticancer Drug Screen. Data for the bub3 strain (AID 167); conditions: S. cerevisiae bub3 mutant strain, at 50.0 µM, hits give high values
Outline: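 Steps: expose the mutant yeast strain to compound; grow alongside vehicle-treated cultures; measure growth; express inhibition against the vehicle cultures.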

[6] = NCI Yeast Anticancer Drug Screen. Data for the mlh1 rad18 strain (AID 175); conditions: S. cerevisiae mlh1 rad18 strain growth inhibition; at 50.0 µM; hits give high values
Outline: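 Steps: expose repair-defective yeast to compound; measure growth; express inhibition against vehicle-treated controls.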

Measured: growth inhibition

Cc1ccc(OCCNCCO)cc1
inactive: [1] 23.3% | [2] -11.4% | [3] 6.3% | [4] 10.4% | [5] -1.2% | [6] 18.2%

COC(=O)c1ccccc1C(=O)O
inactive: [1] 17.1% | [2] 4.05% | [3] 11.6% | [4] -10.1% | [5] 3.4% | [6] 23.2%

CCCCCCC(O)C/C=C/CCCCCC/C(C(=O)OC)=C(/O)C(=O)OCC (stereo unspecified)
inactive: [1] 3.3% | [2] -3.35% | [3] 11.5% | [4] -27.6% | [5] -6.7% | [6] 1.1%

Oc1c2cccc1Cc1cccc3c1OCCOCCOCCOCCOc1c(cccc1Cc1cccc(c1O)C3)C2
inactive: [1] 9.1% | [2] 12.8% | [3] 9.45% | [4] 13.8% | [5] 12.4% | [6] -6.05%

CC(C)(CCc1nc2ccccc2[nH]1)C(=O)O
inactive: [1] -18.1% | [2] -6.35% | [3] -1.35% | [4] -10% | [5] 1.05% | [6] -3.85%

Nc1nc(N)nc(-c2ccc([N+](=O)[O-])o2)n1
inactive: [1] 41.8% | [2] 10.8% | [3] 29.9% | [4] 20.8% | [5] 12.2% | [6] 41.6%

CCC(C(N)=O)C(C)(C)C (stereo unspecified)
inactive: [1] -0.15% | [2] -12.2% | [3] -4.7% | [4] 7.3% | [5] 12.3% | [6] -1.2%

NN1CCOC1=O
inactive: [1] 1.4% | [2] -35.9% | [3] 11.7% | [4] -2.9% | [5] -14.1% | [6] -1.7%

CN1CC2(CO)C(c3ccccn3)N(C)C(c3ccccn3)C(CO)(C1)C2O (stereo unspecified)
inactive: [1] 2.5% | [2] 16.4% | [3] -10.7% | [4] -6.2% | [5] -0.6% | [6] 10.8%

[Br][Pt+2][Br].[NH-]c1cccc(F)c1.[NH-]c1cccc(F)c1
inactive: [1] 50.9% | [2] 11.4% | [3] 39.4% | [4] 6.4% | [5] 5.65% | [6] 46.3%

CCOC(=O)c1ccccc1Nc1c(C(=O)OCC)cnc2cc3c(cc12)OCO3
inactive: [1] -13.8% | [2] 3.95% | [3] -9.85% | [4] 2.85% | [5] -0.25% | [6] -7.8%

CCC(=O)c1c(O)cc(O)cc1O
inactive: [1] -13.8% | [2] -15.6% | [3] 13.7% | [4] -22.6% | [5] 2.5% | [6] -25%

Nc1nc2c(ncn2Cc2ccc(Cl)c(Cl)c2)c(=O)[nH]1
inactive: [1] -5.1% | [2] -7.4% | [3] -1.65% | [4] -10.1% | [5] -0.5% | [6] 2.55%

CC(=O)OCC1OC(N=[N+]=[N-])C(OC(C)=O)C(OC(C)=O)C1OC1OC(COC(C)=O)C(OC(C)=O)C(OC(C)=O)C1OC(C)=O (stereo unspecified)
inactive: [1] -19.1% | [2] -29.9% | [3] -16.2% | [4] -0.35% | [5] 5.55% | [6] -17.1%

COC(=O)C1=C(C)N(NC(=O)c2cccc(Cl)c2)C(C)(O)C12CCOC2=O (stereo unspecified)
inactive: [1] 37.6% | [2] -21.6% | [3] 4.15% | [4] 6.65% | [5] 0.6% | [6] 38.1%

NS(=O)(=O)c1ccc(N=Nc2c[nH]c(=O)c(O)c2)cc1
inactive: [1] 3.45% | [2] 4.95% | [3] -9.55% | [4] -37.4% | [5] -60.4% | [6] 2.3%

CN1CCc2nc(N)nc(-c3nc(N)nc4c3CN(C)CC4)c2C1
inactive: [1] -3.15% | [2] -12.2% | [3] -11.4% | [4] -17.1% | [5] -37.1% | [6] -1.8%

COc1ccc(/C=N/NC(=O)O)cc1
inactive: [1] 4.55% | [2] -5.35% | [3] -24% | [4] -12.3% | [5] -32.5% | [6] -18.4%

N#CC(NNC(=O)c1ccccc1O)c1ccccc1 (stereo unspecified)
inactive: [1] 16.1% | [2] 0.5% | [3] 9.85% | [4] -8.7% | [5] 35.9% | [6] 3.75%

COc1ccc(OC)c(NC(=O)C(=O)NNC(=O)c2sc(NNC(C)=O)nc2C)c1
inactive: [1] 66.7% | [2] 28.8% | [3] 47.4% | [4] 26.5% | [5] 61% | [6] 30.8%

N#CC(C(=O)O)C(c1cccc2ccccc12)c1cccc2ccc3ccccc3c12 (stereo unspecified)
inactive: [1] 51% | [2] -2.3% | [3] 27.1% | [4] -4.35% | [5] 7.05% | [6] 13.8%
